Data taken from article PMC4552634, “A New Set of Chemical Starting Points with Plasmodium falciparum Transmission-Blocking Potential for Antimalarial Drug Discovery” (PLoS ONE, 2015).
About 3,200 (25%) of roughly 13,000 compounds showed an effect of 50% or more. Some of the results follow.

Test system: P. falciparum stage V gametocytes
Design: BacTiter-Glo ATP luminescence viability of purified stage V gametocytes in 384-well plates, per cent inhibition versus DMSO
Settings: 48 h, 5 µM; inhibitor

Row | Structure (SMILES) | % Inhibition
1 | OC(CNc1ccnc(Nc2cccc(Cl)c2)n1)c1cccc(F)c1 (stereo not drawn) [TCMDC-136573] | -70.46%
2 | Cc1ccc(Nc2nc(N/N=C/c3cccc(O)c3)nc(Nc3ccc([N+](=O)[O-])cc3)n2)cc1C [TCMDC-124125] | -28.14%
3 | CCOC(=O)c1c(CN(CC)CC)n(-c2ccccc2)c2cc(Br)c(O)cc12 [TCMDC-125679] | -14.42%
4 | COc1nc2c(CCN3CCC(NCc4ccc5c(c4)NC(=O)CO5)CC3)c(Cl)cnc2cc1F [TCMDC-135767] | 23.61%
5 | Cc1[nH]c(C)c(-c2ccc(OCCn3cnc(Cl)c3Cl)cc2)c(=O)c1Br [TCMDC-134570] | -18.53%
6 | COc1ccccc1CCNc1nc(C)cc(N[C@@H](Cc2ccccc2)C(=O)NCc2cccc(F)c2)n1 [TCMDC-134893] | 92.55%
7 | C=CCc1cc(Cc2cnc(N)nc2N)c2ccc(C)nc2c1O [TCMDC-137628] | -3.473%
8 | CC(=O)Nc1ncc(C(=O)Nc2cccc(-c3cccc(-c4nc5ccc(F)cc5[nH]4)c3)c2)s1 [TCMDC-136914] | -0.106%
9 | COCCNCc1cccc(-c2ccc(CN(C(=O)Nc3ccccc3)C3CCN(Cc4ccccc4)CC3)cc2)c1 [TCMDC-140599] | 105.4%
10 | O=C(Nc1cccc(F)c1)N[C@H]1CCN(CCCCCNC(=O)C2CC2c2ccc(Cl)c(Cl)c2)C1 (some centres unmarked) [TCMDC-136261] | -0.7596%
11 | Cc1ccccc1C1CCN(c2ncc(C(=O)NC3CC3)cc2Cl)CC1 [TCMDC-134609] | 14.1%
12 | CCNc1cc(C(=O)N[C@@H](Cc2ccccc2)[C@H](O)CN[C@@H](C)c2cccc(OC)c2)cc(N2CCCC2=O)c1 [TCMDC-138824] | -0.5109%
13 | O=C(NC12CC3CC(CC(C3)C1)C2)C(=O)c1c[nH]c2ccccc12 [TCMDC-123481] | -3.925%
14 | Cc1cc(NCCC(=O)NCc2cccc(F)c2)nc(NCCc2ccc(F)cc2)n1 [TCMDC-134781] | 71.46%
15 | CCOc1cc(C(=O)NC2CCN(Cc3ccccc3)C2)ccc1-c1nc2ccc(Cl)cc2[nH]1 (centres unmarked) [TCMDC-140911] | -5.376%
16 | CCN(CC)CCN(Cc1ccc(-c2ccc(C(F)(F)F)cc2)cc1)C(=O)Cn1c(CCc2c(F)cccc2F)nc(=O)c2ccccc21 [TCMDC-140950] | 87.94%
17 | FC(F)(F)c1ccc2[nH]c(-c3ccc(-c4ccc(CNCc5cnn(-c6ccccc6)n5)cc4)s3)nc2c1.O=C(O)C(F)(F)F [TCMDC-132975] | -22.66%
18 | COc1ccc2nc(C)cc(NN=Cc3ccccc3)c2c1 [TCMDC-123830] | 2.081%
19 | CNC(=O)c1ccccc1Nc1cc(Nc2cc(OC)ccn2)ncc1Cl [TCMDC-135054] | -20.04%
20 | NCc1ccc(CNCc2ccc(-c3ccc(-c4nc5ccc(F)cc5[nH]4)cc3)cc2)cc1 [TCMDC-132810] | 33.23%
21 | COc1ccc(OC)c(C(O)CNC(C)C)c1 (stereo not drawn) [TCMDC-124281] | 22.77%

Row | Structure (SMILES) | % Inhibition
22 | CN1CCc2cc(NC(=O)c3cc4ccccc4s3)cc(-c3ccccc3)c2CC1 [TCMDC-141733] | 18.19%
23 | NCc1ccc(-c2ccc3c(N)nccc3c2)cc1 [TCMDC-133718] | 107.3%
24 | O=C(Nc1cc(F)cc(-c2cccnc2)c1)c1ccc2c(=O)n(Cc3ccccc3)cnc2c1 [TCMDC-132372] | 12.04%
25 | CN1CCN(CCCCNc2c3ccccc3nc3ccccc23)CC1 [TCMDC-137479] | 105.4%
26 | COc1ccc2ccccc2c1CCCCN1CCN(CC(c2ccc(F)cc2)N2CCC(N3CCCC3)CC2)CC1 (stereo not drawn) [TCMDC-135866] | 9.799%
27 | CC(C)CN1CCN(CCNc2c3ccccc3nc3ccccc23)CC1 [TCMDC-138008] | 92.54%
28 | CN1CCC(N2CCN(Cc3cccc(-c4cccc(-c5nc6ccccc6[nH]5)c4)c3)CC2)CC1 [TCMDC-133878] | 70.79%
29 | O=C(c1ccc(Br)o1)N1N=C(c2cccs2)CC1c1ccc(Br)cc1 (stereo not drawn) [TCMDC-125623] | 10.04%
30 | COc1ccc(-c2cccc(NC(=O)c3cccs3)c2)cc1CN1CCCN(C)CC1 [TCMDC-132600] | 87.2%
31 | COc1ccc(C2SCC(=O)N2CCc2ccc(OC)c(OC)c2)cc1 (stereo not drawn) [TCMDC-125738] | 0.3725%
32 | O=C(c1cc(-c2cccs2)[nH]n1)N1CCN(S(=O)(=O)c2ccc(Cl)s2)CC1 [TCMDC-124701] | 26.12%
33 | CC(C)(C)c1cc(C(=O)N2CCN(c3ncccc3C(F)(F)F)CC2)n(Cc2ccccc2)n1 [TCMDC-134142] | 2.354%
34 | FC(F)(F)c1cccc(Nc2nc(-c3ccccc3)nc3ncccc23)c1 [TCMDC-125597] | 73.35%
35 | CN(CCN)Cc1ccc(-c2ccc(-c3nc4cc(C(F)(F)F)ccc4[nH]3)s2)cc1.O=C(O)C(F)(F)F [TCMDC-132821] | 65.23%
36 | CCc1cc(CNC2CCN(CCc3c(F)cnc4ccc(OC)nc34)CC2)cc2c1OCCO2 [TCMDC-136290] | 31.48%
37 | COC(=O)c1ccc(CC(C)NCC(O)c2ccccc2Cl)cc1 (centres unmarked) [TCMDC-131422] | 7.207%
38 | O=S(=O)(c1ccccc1OC(F)(F)F)C1CC2CCC(C1)N2S(=O)(=O)c1cccc(C(F)(F)F)c1 (stereo not drawn) [TCMDC-134266] | 7.024%
39 | COc1ccc(-c2nc(NC(=O)Cc3ccc(OC)c(OC)c3)sc2C)cc1 [TCMDC-123619] | 10.74%
40 | CC(C)NCc1ccc(-c2ccc(NC(=O)c3cccc(Cl)c3)cc2)cc1 [TCMDC-132592] | 87.86%
41 | COc1ccc(Nc2nc(C)cc(NCc3ccc(-c4c(C)noc4C)cc3)n2)cc1 [TCMDC-134024] | -1.002%
42 | CN1CCC(Oc2cc(NC(=O)Nc3ccc(-c4ccncc4)c(Cl)c3)ccc2Cl)CC1 [TCMDC-139205] | 28.36%

Row | Structure (SMILES) | % Inhibition
43 | COc1ccc2nccc([C@@H](O)CN3CCC(NCc4cn5cc(F)ccc5n4)CC3)c2c1 [TCMDC-140778] | 43.65%
44 | O=c1[nH]ccc2nc(N[C@@H]3CCNC3)nc(Nc3cccc(S(=O)(=O)N4CCOCC4)c3)c12 [TCMDC-135047] | 89.83%
45 | C=CCc1cc(Br)ccc1OCCCOc1c(N)nc(N)nc1N [TCMDC-131367] | 16.05%
46 | CN(C(=O)C(C)(C)Oc1ccc(Cl)cc1)C1CCN(CCCCCNC(=O)/C=C/c2ccc(Cl)c(Cl)c2)CC1 [TCMDC-139990] | 51.05%
47 | Nc1ccc(-c2cnc3[nH]cc(-c4ccc(C(=O)O)cc4)c3c2)cn1 [TCMDC-136383] | 1.916%
48 | c1cc(Cc2ccc(Nc3c4ccccc4nc4ccccc34)cc2)cc(Nc2c3ccccc3nc3ccccc23)c1 [TCMDC-137793] | 84.71%
49 | O=C(/C=C/c1ccc(Cl)c(Cl)c1)NCCCCCCN1CCCN(C(=O)Nc2cccc(C(F)(F)F)c2)CC1 [TCMDC-135934] | 13.78%
50 | CC(C)c1cc2c(cc1O)C(Cc1ccccc1Cl)N(C)CC2 (stereo not drawn) [TCMDC-137322] | -86.96%
51 | COc1c(C2=CCN(CCCCNC(=O)c3ccc(-c4ccc(C#N)cc4)cc3)CC2)ccc2c1CCCC2 [TCMDC-138753] | -8.55%
52 | CCCNS(=O)(=O)c1ccc(NC(=O)C(C)Oc2ccc([N+](=O)[O-])cc2)cc1 (centres unmarked) [TCMDC-125122] | 65.91%
53 | CC[C@H]1CN2CC[C@H]1C[C@H]2[C@H](O)c1cc(-c2ccc(OC(F)(F)F)cc2)nc2ccc(OC)cc12 [TCMDC-141214] | 67.8%
54 | Cc1ccc(Nc2nccc(NCC(O)c3ccc(C(F)(F)F)cc3)n2)cc1 (centres unmarked) [TCMDC-136593] | 10.35%
55 | Cc1cc2c(cc1C(F)(F)F)N(C(=O)Nc1cc(OCCN(C)C)cc(C(F)(F)F)c1)CC2 [TCMDC-139873] | 27.41%
56 | CCOc1cc2ncnc(Nc3ccc(OCc4ccccc4F)c(Cl)c3)c2cc1OCC [TCMDC-131914] | 3.797%
57 | Cc1cc2nc(-c3ccc(C(=O)NCc4cccc(C(F)(F)F)c4)cc3)[nH]c2cc1C [TCMDC-140431] | -14.71%
58 | CSc1ccc(C=CC(=O)NC(=O)c2ccccc2O)cc1 [TCMDC-123758] | 32.47%
59 | COc1ccc(-c2nc(NC(=O)CSc3ccc([N+](=O)[O-])cc3)sc2C)cc1 [TCMDC-124323] | 91.56%
60 | CC(C)CNCc1ccc(-c2cccc(CNC3CCN(Cc4ccccc4)CC3)c2)cc1 [TCMDC-140480] | 110%
61 | COc1cc2nc(Nc3ccc4c(cnn4Cc4ccccc4)c3)nc(Nc3ccc4c(cnn4Cc4ccccc4)c3)c2cc1OC [TCMDC-138020] | 106.8%
62 | Cc1ccc(CNC(=O)[C@H](CC(C)C)Nc2cc(C)nc(NCC3CCCCC3)n2)cc1 [TCMDC-134918] | -23.99%
